PI5P4Ka inh = inhibitors of human PI5P4K alpha; actives 1.2% (n = 330,000); max response, %; AID 652105; PI5P4Kalpha enzyme, ADP-Glo luminescence, 60 min; active compounds read low; P48426; active means max response of -50% or lower; inconclusive means between -30% and -50%; inactive means -30% or higher; further: value at the top dose of about 77 µM; on the % scale 0 is the no-effect control and ±100 the full control effect
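qHTS, 1536-well: enzyme/substrate mix, compound by pin tool, 5 microM ATP final; RT 60 min; ADP-Glo reagents 1 (45 min) then 2 (30 min); luminescence.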
BAZ2B inh = BAZ2B (human) inhibition; Potency, µM (highest dose often 114 µM), for the others: top-dose activity change, negative = inhibition, hits mostly inhibitors; AlphaScreen BAZ2B-H3K14Ac peptide displacement; AID 504333; Q9UIF8; actives 4.4% (n = 360,000); further: potency means the concentration at half of the fitted maximal effect; on the % scale 0 is the no-effect control and ±100 the full control effect; nearly all actives have a fitted effect of over 60% in size
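Protein-peptide AlphaScreen: BAZ2B 50 nM, b-H3K14Ac 50 nM, 1x PBS pH 7.4 + 0.01% Tween-20. Preincubation 30 min RT; cpd 30 min RT (top 110 uM); beads 20 min RT, light-protected.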
PLK1 PBD block = blocks phosphopeptide binding to human PLK1 polo-box domain | P53350 | Plk1 PBD binding of FITC phosphopeptide, fluorescence polarization | Potency, µM, without a hit: max response, negative = inhibition, usual class: inhibitors | actives 2.8% (n = 360,000); further: potency means the concentration at half of the fitted maximal effect; series mostly up to about 57 µM; on the % scale 0 is the no-effect control and ±100 the full control effect; nearly all actives have a fitted effect of over 65% in size
HP1b chromo inh = HP1-beta chromodomain-methylated histone interaction inhibition | P83916 | AlphaScreen HP1-beta / biotin-H3K9me3 peptide binding | Potency, µM (top dose mostly 114 µM), inactives show at the top dose activity change, negative = inhibition, actives largely listed as inhibitors | actives 0.56% (n = 390,000); further: potency means the concentration at half of the fitted maximal effect; nearly all actives have a fitted effect of over 70% in size
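Compound inhibition of the preformed complex between 50 nM HP1-beta and 50 nM biotinylated H3K9me3 peptide was read by AlphaScreen. Buffer was PBS pH 7.4 with 0.01% Tween-20. Incubations ran 30 min at room temperature, with 10 ug/mL donor/acceptor beads.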
G9a block = G9a (human) methyltransferase inhibition; Q96KQ7; G9a H3K9 monomethylation, AlphaScreen, 2 h; Potency, µM (highest dose often 102 µM), for the others: at the highest dose activity, negative = inhibition, usual class: inhibitors; actives 8.8% (n = 350,000); AID 504332; further: potency means the concentration at half of the fitted maximal effect; on the % scale 0 is the no-effect control and ±100 the full control effect; nearly all actives have a fitted effect of over 75% in size
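Compounds were preincubated with 20 nM G9a for 15 min, after which biotinylated H3K9 peptide (500 nM) and SAM (20 uM) started a 2 h room-temperature reaction. Monomethylated product was quantified by antibody-based AlphaScreen chemiluminescence.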
JMJD2A Tudor inh = blocks the human JMJD2A Tudor domain | O75164 | AlphaScreen JMJD2A-Tudor / H3K4me3 peptide binding | Potency, µM (titrated, usually from 114 µM), without a hit: at the top dose activity change, negative = inhibition, hits mostly inhibitors | actives 4.4% (n = 390,000) | AID 504339; further: potency means the concentration at half of the fitted maximal effect; on the % scale 0 is the no-effect control and ±100 the full control effect; nearly all actives have a fitted effect of over 50% in size
Active calls of the source: *; ? = inconclusive; . = not tested or not shown; [ ] = remark or other dose. In the library only some 12% were active in any assay of this set; here they are far more common. Unless noted, the call rests on the fitted dose curve; in most records, active means well fitted curve in the direction sought with a large enough effect; inconclusive means small, poorly fitted or top-dose-only effect, or another doubt; inactive means no such curve, though single readings can be large; an effect the other way counts as inactive or inconclusive.

SMILES	PI5P4Ka inh	BAZ2B inh	PLK1 PBD block	HP1b chromo inh	G9a block	JMJD2A Tudor inh
O=C(NCc1ccncc1)C(=O)NCc1ccncc1	8	-11%	-18%	33%	16%	-6%
COc1ccccc1OCCn1c(NC(=O)c2ccc(Cl)cc2)nc2ccccc21	.	-9%	.	25%	15%[59 µM]	-15%
CC1SC(=NC(=O)c2ccncc2)NC1=O (stereo not drawn)	-12	-20%	-23%	4%	40µM*	-8%
O=S(=O)(N/N=C/c1ccc(OC2CSC2)cc1)c1ccccc1	-3	-12%	-3%	1%	?	-14%
COc1ccc(-c2nnc3n2N=C(c2ccc(OC)cc2OC)CS3)cc1	.	.	.	.	.	-29%
CC(=O)c1sc2nsc(SCCN3CCCC3)c2c1N	?	?	7.5µM*	?	-75%[59 µM]	89µM*
Cc1ccc(CNC(=O)C2CCN(S(=O)(=O)c3cccs3)CC2)cc1	-13	8%	?	8%	-2%	89µM*
O=C(CN1CCN(C(=O)CCC(=O)N2CCC(c3ccccc3)=N2)CC1)Nc1ccc(F)cc1	1	9%	-12%	20%	2%[0.501 µM]	-10%
O=C(O)c1ccc([N+](=O)[O-])c(CS(=O)(=O)c2ccc(Cl)cc2)c1	-2	?	-10%	80%	-45%	-9%
C=CCOc1c(Br)cc(/C=C2\SC(=Nc3ccccc3)NC2=O)cc1OC	-16	-31%	-4%	30%	19%	-14%
CC(C)COc1ccc(C(=O)NNC(=O)c2ccc(=O)[nH]c2)cc1	2	8%	-16%	40%	-91%[12.7 µM]	-3%
CCOC(=O)c1c(S(=O)(=O)NCC(=O)Nc2ccc(F)cc2C)c(C)n(C)c1C	.	0%	.	22%	-2%[59 µM]	-4%
CN(CCCC(=O)Nc1ccccc1F)S(=O)(=O)c1ccc(F)cc1	0	4%	5%	31%	0%	0%
O=C(O)c1cccnc1C(=O)N1CCc2c([nH]c3ccccc23)C1C(F)(F)F (stereo not drawn)	8	-38%	-5%	3%	56µM*	?
O=C(NC1CCCCC1)C(c1ccncc1)N(C(=O)c1csnn1)c1ccc(F)cc1 (stereo not drawn)	0	-19%	-9%	104%	6%	-2%
CCOc1ccc(NC(=O)c2sc(NC(C)=O)c(C(=O)OC)c2C)cc1	-5	1%	0%	23%	1%	7%
COC(=O)C[C@@H]1C[C@@H]2c3cc(NS(=O)(=O)c4ccc(F)cc4)ccc3O[C@@H]2[C@@H](CO)O1	-1	.	0%	.	.	.
CN1CCN(C(c2ccc(C(F)(F)F)cc2)c2cc(Cl)c3cccnc3c2O)CC1 (stereo not drawn)	.	40µM*	.	.	11µM*	.
C#CCOCCOCCOCCNc1nc(N2CCN(C(=O)[C@H]([C@@H](C)CC)n3cc([C@@H](N)Cc4ccc(O)cc4)nn3)CC2)nc(N2CCN(C(=O)[C@H](CCCCN)n3cc([C@@H](N)CC(C)C)nn3)CC2)n1	.	79µM*	.	.	?	.
CCC1Oc2ccccc2N(CC(=O)NCc2ccccc2)C1=O (stereo not drawn)	.	2%	.	38%	-4%[59 µM]	0%
O=C(O)c1cnc2ccccc2n1	.	?	27µM*	?	13%[59 µM]	20µM*
COCCN(CCOC)Cc1c(O)ccc2c1O/C(=C\c1ccco1)C2=O	-8	71µM*	?	-24%	4.5µM*	-23%
CCOC(=O)C1=C(C)NC(=S)NC1c1ccsc1 (stereo not drawn)	-1	-23%	-26%	18%	-29%	-2%
COc1cc(OC)c(OC)cc1/C=N/NC(=O)c1cccc(S(=O)(=O)N2CCOCC2)c1	0	-27%	2%	16%	?	-25%
O=C(COC(=O)CNC(=O)c1ccccc1)Nc1cc(C(F)(F)F)ccc1Cl	.	.	.	.	.	-14%
SMILES	PI5P4Ka inh	BAZ2B inh	PLK1 PBD block	HP1b chromo inh	G9a block	JMJD2A Tudor inh
COc1ccc(CNC(=O)CN(C)Cc2ccc(C(C)(C)C)cc2)cc1	-6	22µM*	3%	?	40µM*	2.8µM*
Cc1ccc(NC(=O)CCC(=O)OCc2ccc(Br)cc2)cc1	6	-1%	27µM*	17%	14%[59 µM]	79µM*
CCC(CC)C(=O)N(C)c1c(C)nc2c(OCc3ccccc3C(=O)OC)cccn12	11	.	4%	.	.	.
Cc1cc2cc(CNC(=O)c3ccc(S(=O)(=O)N4CCCCC4)cc3)ccc2n1C	-6	-32%	-5%	31%	50µM*	-8%
CCOC(=O)C(=Cc1ccc(-n2ccnc2)cc1)C(=O)OCC	-8	?	?	34%	45µM*	-15%
CCOc1ccc(Nc2c3ccccc3nc3ccccc23)cc1	4	35µM*	-14%	?	32µM*	-28%[11.4 µM]
CCOC(=O)c1ccc(N=c2scc(C)n2CC)cc1	8	40µM*	0%	?	22µM*	40µM*
CCOC(=O)CCCCC(=O)c1[nH]c(=O)[nH]c1CSc1nc(C)cc(=O)[nH]1	.	50µM*	-16%	18%	?	?
CCC(C)(C)C(=O)O[C@H]1C[C@@H](C)C=C2C=C[C@H](C)[C@H](CC[C@@H]3C[C@@H](O)CC(=O)O3)[C@H]21	-18	?	30µM*	10%	21%[12.7 µM]	?
O=C(Cc1ccsc1)N1CCc2c([nH]c3ccccc23)C1c1ccccn1 (stereo not drawn)	-1	-31%	-13%	17%	50µM*	?
CC1=NN(c2ccc(C)c(C)c2)C(=O)C1C(c1cccc(O)c1)C1C(=O)N(c2ccc(C)c(C)c2)N=C1C (stereo not drawn)	4	?	8.4µM*	-17%	?	?
CCCn1c(=O)c2sccc2n2c(CCCC(=O)N3CCN(c4ccc(OC)cc4)CC3)nnc12	.	?	.	23%	?	-14%
CCOc1cc(/C=N/N=C2/NC(=O)C(CC(=O)O)S2)ccc1OCc1ccccc1Cl (stereo not drawn)	-20	50µM*	?	14%	?	?
C=CCC1CCC/C(=N\NS(=O)(=O)c2ccc(C)cc2)C1 (stereo not drawn)	-4	-4%	-22%	37%	25µM*	-6%
COc1ccc(-n2ncc(C(=O)NCCc3ccsc3)c2C2CCN(C(=O)OC(C)(C)C)CC2)cc1	.	-1%[57.1 µM]	.	26%	-23%[59 µM]	-24%
Cc1coc2cc3oc(=O)ccc3cc12	-10	6%	-3%	23%	-3%	-16%
O=C(Cc1ccc(NC(=O)C2CCN(C(=O)C3CCCCC3)CC2)cc1)Nc1ccc(C(=O)N2CCOCC2)cc1	-3	.	1%	58%	.	-2%
Cc1ccc2oc(=O)c3cc(C(=O)NCCCOC(C)C)sc3c2c1	.	-2%	.	18%	-40%[59 µM]	-17%
